Records with an inconclusive call do not appear. Activity calls are given as the source filed them. Unless noted, calls come from the whole dose curve.
Columns and labels:
[1] = target: Peroxisome proliferator-activated receptor delta (Homo sapiens) (UniProt Q03181); experiment: qHTS assay to identify small molecule agonists of the peroxisome proliferator-activated receptor delta (PPARd) signaling pathway (AID 743212)
Outline: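 HEK293H UAS-bla reporter cells, human PPARd system; compounds delivered in DMSO after 5 h plating, then at 37 C. Beta-lactamase FRET read, 2 h RT substrate step.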

[2] = qHTS assay to identify small molecule antagonists of the peroxisome proliferator-activated receptor delta (PPARd) signaling pathway - cell viability counter screen (AID 743213; active = well fitted curve in the direction sought with a large enough effect in the repeat runs; an effect the other way counts as inactive or inconclusive; note: nearly all actives have a fitted effect of over 50% in size)
Outline: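 HEK293H PPARd UAS-bla cells, 5 h pre-incubation, compound + L165041 300 nM final, 17 h 37 C; B/G FRET substrate 2 h RT; then CellTiter-Glo 30 min RT, luminescence.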

[3] = target: Peroxisome proliferator-activated receptor delta (Homo sapiens) (UniProt Q03181); experiment: qHTS assay to identify small molecule antagonists of the peroxisome proliferator-activated receptor delta (PPARd) signaling pathway (AID 743215; active = well fitted inhibition curve with a large enough effect in the signal ratio in the repeat runs, not every such curve was filed as active; the % refers to the signal ratio;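 note: cells stimulated with agonist L165041 at 300 nM final during compound exposure; series mostly up to about 62 µM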)
Outline: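 PPARd-bla HEK293H cells (UAS-bla reporter) preincubated 5 h, then given compound plus 300 nM final L165041 agonist for 17 h at 37 C. Beta-lactamase activity read by LiveBLAzer B/G FRET substrate fluorescence after 2 h at room temperature.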

[4] = target: Bile acid receptor (Homo sapiens) (UniProt Q96RI1); experiment: qHTS assay to identify small molecule antagonists of the farnesoid-X-receptor (FXR) signaling pathway (AID 743217; active = well fitted inhibition curve with a large enough effect in the signal ratio in the repeat runs, not every such curve was filed as active; the % refers to the signal ratio)
Outline: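 FXR-UAS-bla HEK 293T cells (beta-lactamase reporter) given compound plus chenodeoxycholic acid (50 uM final), 16 h at 37C. LiveBLAzer B/G FRET substrate added for 2 h at room temperature; fluorescence read.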

[5] = target: Bile acid receptor (Homo sapiens) (UniProt Q96RI1); experiment: qHTS assay to identify small molecule agonists of the farnesoid-X-receptor (FXR) signaling pathway (AID 743220; active = well fitted activation curve with a large enough effect in the signal ratio in the repeat runs, not every such curve was filed as active; the % refers to the signal ratio)
Outline: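 Beta-lactamase reporter under UAS control in GeneBLAzer FXR HEK 293T cells (5000/well) measured with LiveBLAzer FRET substrate after 2 h at room temperature. Compound exposure lasted 16 h at 37C.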

[6] = qHTS assay to identify small molecule antagonists of the farnesoid-X-receptor (FXR) signaling pathway - cell viability counter screen (AID 743221; active = well fitted cell-killing curve with a large enough effect in the repeat runs, not every such curve was filed as active; note: nearly all actives have a fitted effect of over 50% in size)
Outline: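 Cytotoxicity is taken from ATP luminescence (CellTiter-Glo, 30 min, room temperature) in FXR-bla HEK 293T cells previously incubated 16 h at 37 C with compound and chenodeoxycholic acid at 50 uM final.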

[7] = target: Vitamin D3 receptor (Homo sapiens) (UniProt P11473); experiment: qHTS assay to identify small molecule antagonists of the vitamin D receptor (VDR) signaling pathway (AID 743223; active = well fitted inhibition curve with a large enough effect in the signal ratio in the repeat runs, not every such curve was filed as active; the % refers to the signal ratio)
Outline: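 Quantitative HTS in VDR-bla reporter cells stimulated with 1alpha,25-dihydroxyvitamin D3, 3 nM final. Compound exposure 16 h, 37C, 5% CO2. Read-out: beta-lactamase FRET substrate fluorescence, 2 h RT.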

[8] = qHTS assay to identify small molecule antagonists of the vitamin D receptor (VDR) signaling pathway - cell viability counter screen (AID 743225; active = well fitted curve in the direction sought with a large enough effect in the repeat runs; an effect the other way counts as inactive or inconclusive; note: nearly all actives have a fitted effect of over 50% in size)
Outline: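 Same-well multiplex: following 16 h treatment of HEK 293T cells carrying a UAS-driven beta-lactamase reporter with compound and agonist (3 nM final), and a 2 h FRET substrate step, CellTiter-Glo was added and luminescence read after 30 min.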

[9] = qHTS assay to identify small molecule agonists of the NFkB signaling pathway (AID 1159509; active = well fitted curve in the direction sought with a large enough effect in the signal ratio in the repeat runs, not every such curve was filed as active; the % refers to the signal ratio; note: series mostly up to about 61 µM)
Outline: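 NFkB-bla ME-180 cells with a beta-lactamase reporter under an NF-kB response element were plated overnight, treated with compounds in DMSO for 5 hr at 37 C, then loaded with FRET substrate for 1.5 hr at room temperature.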

[10] = qHTS assay to identify small molecule agonists of the NFkB signaling pathway - cell viability counter screen (AID 1159515); note: series mostly up to about 61 µM; nearly all actives have a fitted effect of over 55% in size
Outline: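 NFkB-bla ME-180 cells, 2,000/well, plated overnight at 37 C; compound added for 5 hr at 37 C. Viability read in the same wells as the bla reporter, by CellTiter-Glo luminescence after 30 min at room temperature.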

[11] = qHTS assay to identify small molecule agonists of the endoplasmic reticulum stress response signaling pathway (AID 1159516; active = well fitted activation curve with a large enough effect in the signal ratio in the repeat runs, not every such curve was filed as active; the % refers to the signal ratio)
Outline: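 CellSensor ESRE-bla HeLa cells, 1,500 per well, plated overnight, then exposed to compounds for 5 hr at 37 C. Beta-lactamase reporter read with LiveBLAzer B/G FRET substrate after 2 hr at room temperature, 405 nm excitation, 460 and 530 nm emission.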

[12] = qHTS assay to identify small molecule agonists of the endoplasmic reticulum stress response signaling pathway - cell viability counter screen (AID 1159517);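 note: HeLa cells carrying an ER stress response element beta-lactamase reporter; series mostly up to about 61 µM; nearly all actives have a fitted effect of over 50% in size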
Outline: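 Cells, HeLa ESRE-bla; density, 1,500/well; dosing, 5 hr at 37 C, 5% CO2; readout, CellTiter-Glo luminescence after 30 min RT.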

[13] = qHTS assay to identify small molecule antagonists of the retinoid-related orphan receptor gamma (ROR-gamma) signaling pathway - cell viability counter screen (AID 1159520; active = well fitted curve in the direction sought with a large enough effect in the repeat runs; an effect the other way counts as inactive or inconclusive; note: nearly all actives have a fitted effect of over 50% in size)
Outline: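 Cytotoxicity was read from cellular ATP (CellTiter-Glo luminescence) after 16 hr at 37 C with 1 uM doxycycline induction. The inducer was added 2 hr after compound transfer to Tet-on ROR gamma CHO cells.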

[14] = qHTS assay to identify small molecule agonists of the AP-1 signaling pathway - cell viability counter screen (AID 1159525); note: nearly all actives have a fitted effect of over 55% in size
Outline: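 Luminescent ATP readout (Cell Titer Glo, 30 min RT), normalised to DMSO and tetra n-octyl ammonium bromide controls. Cells were ME-180 AP-1-bla in 0.5% dialyzed FBS Opti-MEM, with a 5 h, 37 °C compound exposure.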

[15] = qHTS assay to identify small molecule agonists of the AP-1 signaling pathway (AID 1159526)
[16] = target: Retinoic acid receptor RXR-alpha (Homo sapiens) (UniProt P19793); experiment: qHTS assay to identify small molecule agonists of the RXR signaling pathway (AID 1159527); note: nearly all actives have a fitted effect of over 35% in size
Outline: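 Compounds in DMSO were added to RXR-alpha-UAS-bla HEK 293T cells kept in 2% charcoal-stripped serum, and incubated 16 hr at 37 C with 5% CO2. Reporter signal came from a 2 hr B/G FRET substrate step.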

[17] = qHTS assay to identify small molecule agonists of the farnesoid-X-receptor (FXR) signaling pathway - cell viability counter screen (AID 743218; active = well fitted curve in the direction sought with a large enough effect in the repeat runs; an effect the other way counts as inactive or inconclusive; note: nearly all actives have a fitted effect of over 45% in size)
Outline: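 FXR-UAS-bla HEK 293T cells exposed to compounds for 16 h at 37C. Cytotoxicity read in the same wells by CellTiter-Glo luminescence after 30 min at room temperature, following the beta-lactamase FRET read.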

[18] = target: Vitamin D3 receptor (Homo sapiens) (UniProt P11473); experiment: qHTS assay to identify small molecule agonists of the vitamin D receptor (VDR) signaling pathway (AID 743222)
Outline: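 VDR-bla cells plated 4 h at 37 C, then exposed to compounds for 16 h at 37 C. Beta-lactamase reporter activity measured by fluorescence after 2 h room-temperature loading with LiveBLAzer B/G FRET substrate.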

[19] = qHTS assay to identify small molecule agonists of the vitamin D receptor (VDR) signaling pathway - cell viability counter screen (AID 743224; active = well fitted curve in the direction sought with a large enough effect in the repeat runs; an effect the other way counts as inactive or inconclusive)
Outline: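 VDR-bla cells, 4 h after plating, exposed to compounds for 16 h at 37C; viability then read in the same wells as CellTiter-Glo luminescence after 30 min at room temperature, following the bla FRET read.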

Measured: Potency

Chain of Vitamin D3 receptor (Homo sapiens) (P11473 whole entry, looked up): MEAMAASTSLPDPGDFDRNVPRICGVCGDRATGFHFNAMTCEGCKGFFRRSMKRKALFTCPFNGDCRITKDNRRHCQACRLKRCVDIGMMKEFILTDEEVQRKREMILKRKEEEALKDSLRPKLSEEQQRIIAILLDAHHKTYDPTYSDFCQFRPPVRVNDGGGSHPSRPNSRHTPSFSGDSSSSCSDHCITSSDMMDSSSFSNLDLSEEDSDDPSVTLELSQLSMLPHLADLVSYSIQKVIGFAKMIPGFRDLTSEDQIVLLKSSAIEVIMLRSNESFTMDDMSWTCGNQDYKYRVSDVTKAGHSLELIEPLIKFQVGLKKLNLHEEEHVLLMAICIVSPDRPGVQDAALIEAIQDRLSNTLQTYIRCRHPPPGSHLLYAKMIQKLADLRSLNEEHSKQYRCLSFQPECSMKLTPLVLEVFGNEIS
Chain of Retinoic acid receptor RXR-alpha (Homo sapiens) (P19793 whole entry, looked up): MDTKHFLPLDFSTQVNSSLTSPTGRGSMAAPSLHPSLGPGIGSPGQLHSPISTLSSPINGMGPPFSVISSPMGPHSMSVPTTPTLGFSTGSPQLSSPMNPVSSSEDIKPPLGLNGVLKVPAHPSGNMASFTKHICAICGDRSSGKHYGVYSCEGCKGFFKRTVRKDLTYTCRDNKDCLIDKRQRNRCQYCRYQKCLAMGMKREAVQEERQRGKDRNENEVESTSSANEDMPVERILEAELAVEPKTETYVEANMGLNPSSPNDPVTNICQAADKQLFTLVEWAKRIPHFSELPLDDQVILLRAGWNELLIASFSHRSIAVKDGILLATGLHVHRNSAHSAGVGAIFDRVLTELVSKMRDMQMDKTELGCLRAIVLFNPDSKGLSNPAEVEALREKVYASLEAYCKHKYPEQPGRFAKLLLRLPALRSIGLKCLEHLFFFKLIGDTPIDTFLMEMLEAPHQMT
Chain of Bile acid receptor (Homo sapiens) (Q96RI1 whole entry, looked up): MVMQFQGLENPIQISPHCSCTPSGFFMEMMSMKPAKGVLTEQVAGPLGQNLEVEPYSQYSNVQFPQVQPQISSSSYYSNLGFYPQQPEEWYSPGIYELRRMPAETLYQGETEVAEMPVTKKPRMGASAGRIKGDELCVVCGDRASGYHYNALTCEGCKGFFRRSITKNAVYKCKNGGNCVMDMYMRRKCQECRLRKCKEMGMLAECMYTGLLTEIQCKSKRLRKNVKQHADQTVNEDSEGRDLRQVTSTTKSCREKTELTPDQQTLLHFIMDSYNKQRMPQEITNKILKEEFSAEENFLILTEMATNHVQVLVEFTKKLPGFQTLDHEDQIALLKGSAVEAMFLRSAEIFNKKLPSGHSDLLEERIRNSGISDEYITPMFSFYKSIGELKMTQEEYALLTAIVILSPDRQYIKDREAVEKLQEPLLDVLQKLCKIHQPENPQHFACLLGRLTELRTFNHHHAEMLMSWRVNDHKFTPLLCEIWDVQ
Chain of Peroxisome proliferator-activated receptor delta (Homo sapiens) (Q03181 whole entry, looked up): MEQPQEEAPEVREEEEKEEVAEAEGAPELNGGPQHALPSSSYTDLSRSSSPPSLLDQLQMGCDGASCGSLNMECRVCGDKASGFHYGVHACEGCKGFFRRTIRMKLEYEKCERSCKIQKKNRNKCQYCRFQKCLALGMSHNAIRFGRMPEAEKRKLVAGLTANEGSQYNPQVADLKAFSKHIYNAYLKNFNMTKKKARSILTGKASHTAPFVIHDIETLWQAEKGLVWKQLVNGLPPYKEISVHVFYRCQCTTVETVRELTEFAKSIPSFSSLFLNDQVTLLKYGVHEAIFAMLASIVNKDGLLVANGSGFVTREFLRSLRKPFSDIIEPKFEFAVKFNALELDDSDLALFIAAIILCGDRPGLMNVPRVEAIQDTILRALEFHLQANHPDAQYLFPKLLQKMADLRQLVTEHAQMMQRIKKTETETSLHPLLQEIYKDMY

Cc1cc(C)c(C(=O)P(=O)(C(=O)c2c(C)cc(C)cc2C)c2ccccc2)c(C)c1
not listed: [17] | [18] | [19]
inactive: all other assays above

COC(C)(C)C
not listed: [2] | [3] | [4] | [5]
inactive: all other assays above

COc1cccc(C(=O)NN(C(=O)c2cc(C)cc(C)c2)C(C)(C)C)c1C
not listed: [2] | [4] | [5] | [7] | [8] | [17]
inactive: all other assays above

C[C@H]1CCC[C@H](O)CCCCCc2cc(O)cc(O)c2C(=O)O1
not listed: [1] | [4] | [5] | [7] | [18]
inactive: all other assays above

COP(=S)(OC)Oc1c(Cl)cc(C)cc1Cl
not listed: [1] | [4] | [5] | [7]
inactive: all other assays above

C#CCN1C(=O)COc2cc(F)c(N3C(=O)C4=C(CCCC4)C3=O)cc21
not listed: [4] | [5] | [19]
inactive: all other assays above

Clc1cccc(N2CCNCC2)c1
not listed: [3] | [7] | [19]
inactive: all other assays above

CCN(CC)C(C)C(=O)c1ccccc1 (stereo not given)
not listed: [2] | [4] | [5] | [7] | [17] | [18]
inactive: all other assays above

Cc1ncc(CNC(=O)N(CCCl)N=O)c(N)n1
not listed: [3] | [4] | [5] | [7] | [17] | [18]
inactive: all other assays above

O=NN1CCN(N=O)CC1
not listed: [1] | [3] | [4]
inactive: all other assays above

CC(=O)CC(c1ccc(Cl)cc1)c1c(O)c2ccccc2oc1=O (stereo not given)
not listed: [4] | [5] | [7] | [16]
inactive: all other assays above

COc1cc(OC)nc(Sc2cccc(Cl)c2C(=O)O)n1
not listed: [1] | [3] | [4] | [5] | [8] | [19]
inactive: all other assays above

Source: PubChem BioAssay (Tox21)
